About 7,900 targets were measured; listed, in parts, are those with a hit and a random draw of the rest. About 0.6% of all pairs of compound and target were hits. A number with no mark means an inactive call.
Experiments:
Experiment in all cases: log2 fold change, soluble protein after heating vs DMSO (PISA); higher = thermal stabilisation; K562 cells, 10 uM, 30 min; active = over 0.2 and 3.5 SD of the protein, either way, in both replicates (recomputed)
saracatinib = compound: CN1CCN(CCOc2cc(OC3CCOCC3)c3c(Nc4c(Cl)ccc5c4OCO5)ncnc3c2)CC1 [saracatinib]
How it was run: (§1)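 K562 cells (2×10^6 cells/mL) were treated with 10 μM compound for 30 min, and aliquots were heated for 3 min over 48°C-58°C. Pooled aliquots were extracted in PBS with 0.5% NP-40 at 4°C, and the supernatant after 21,000xg for 90 min was measured by TMTpro 16plex LC-MS/MS with channel sums equalised. Reported thermal stability, relative to control samples and from duplicates, is a log2 fold change.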

sotrastaurin = compound: CN1CCN(c2nc(C3=C(c4c[nH]c5ccccc45)C(=O)NC3=O)c3ccccc3n2)CC1 [sotrastaurin]
How it was run: as §1

alvocidib = compound: CN1CC[C@H](c2c(O)cc(O)c3c(=O)cc(-c4ccccc4Cl)oc23)[C@H](O)C1 [alvocidib]
How it was run: as §1

Tubastatin A = compound: CN1CCc2c(c3ccccc3n2Cc2ccc(C(=O)NO)cc2)C1 [Tubastatin A]
How it was run: as §1

[1] = compound: CNC(=O)C1=CC=CC=C1NC2=NC(=NC=C2Cl)NC3=C(C=C(C=C3)N4CCOCC4)OC
How it was run: as §1

defactinib = compound: CNC(=O)c1ccc(Nc2ncc(C(F)(F)F)c(NCc3nccnc3N(C)S(C)(=O)=O)n2)cc1 [defactinib]
How it was run: as §1

rucaparib = compound: CNCc1ccc(-c2[nH]c3cc(F)cc4c3c2CCNC4=O)cc1 [rucaparib]
How it was run: as §1

[2] = compound: CNc1nc(-c2ccc3c(N)n[nH]c3c2)cc(N2C[C@@H](C(=O)NC3CCCCC3)CC[C@H]2C)n1
How it was run: as §1

encorafenib = compound: COC(=O)N[C@@H](C)CNc1nccc(-c2cn(C(C)C)nc2-c2cc(Cl)cc(NS(C)(=O)=O)c2F)n1 [encorafenib]
How it was run: as §1

[3] = compound: COC(=O)[C@H](CCSC)NC(=O)C1=C(C=C(C=C1)NC[C@H](CS)N)C2=CC=CC=C2
How it was run: as §1

UniProt Q5SSJ5, sequence (Q5SSJ5 whole entry, looked up): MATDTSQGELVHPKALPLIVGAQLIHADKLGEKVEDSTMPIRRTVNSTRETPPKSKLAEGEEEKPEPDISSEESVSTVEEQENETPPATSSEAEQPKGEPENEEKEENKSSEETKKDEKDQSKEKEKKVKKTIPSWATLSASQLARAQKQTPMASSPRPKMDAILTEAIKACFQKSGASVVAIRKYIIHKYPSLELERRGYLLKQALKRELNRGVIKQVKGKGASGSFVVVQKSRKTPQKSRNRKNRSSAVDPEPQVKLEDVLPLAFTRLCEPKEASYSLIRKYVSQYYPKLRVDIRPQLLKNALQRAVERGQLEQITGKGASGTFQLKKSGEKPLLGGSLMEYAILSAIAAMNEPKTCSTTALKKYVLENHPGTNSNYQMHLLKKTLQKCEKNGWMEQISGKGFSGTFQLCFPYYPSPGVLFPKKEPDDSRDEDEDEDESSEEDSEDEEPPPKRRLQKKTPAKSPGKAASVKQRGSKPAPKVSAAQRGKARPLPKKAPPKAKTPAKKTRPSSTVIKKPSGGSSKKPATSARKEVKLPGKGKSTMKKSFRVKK
UniProt Q00688, sequence (Q00688 whole entry, looked up): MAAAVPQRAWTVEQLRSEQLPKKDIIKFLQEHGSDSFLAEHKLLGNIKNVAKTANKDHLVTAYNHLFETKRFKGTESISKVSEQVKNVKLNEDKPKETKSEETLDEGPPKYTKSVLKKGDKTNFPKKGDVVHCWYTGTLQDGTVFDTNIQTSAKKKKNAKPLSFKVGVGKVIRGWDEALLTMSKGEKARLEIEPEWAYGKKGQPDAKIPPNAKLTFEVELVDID
UniProt Q96JB3, sequence (Q96JB3 whole entry, looked up): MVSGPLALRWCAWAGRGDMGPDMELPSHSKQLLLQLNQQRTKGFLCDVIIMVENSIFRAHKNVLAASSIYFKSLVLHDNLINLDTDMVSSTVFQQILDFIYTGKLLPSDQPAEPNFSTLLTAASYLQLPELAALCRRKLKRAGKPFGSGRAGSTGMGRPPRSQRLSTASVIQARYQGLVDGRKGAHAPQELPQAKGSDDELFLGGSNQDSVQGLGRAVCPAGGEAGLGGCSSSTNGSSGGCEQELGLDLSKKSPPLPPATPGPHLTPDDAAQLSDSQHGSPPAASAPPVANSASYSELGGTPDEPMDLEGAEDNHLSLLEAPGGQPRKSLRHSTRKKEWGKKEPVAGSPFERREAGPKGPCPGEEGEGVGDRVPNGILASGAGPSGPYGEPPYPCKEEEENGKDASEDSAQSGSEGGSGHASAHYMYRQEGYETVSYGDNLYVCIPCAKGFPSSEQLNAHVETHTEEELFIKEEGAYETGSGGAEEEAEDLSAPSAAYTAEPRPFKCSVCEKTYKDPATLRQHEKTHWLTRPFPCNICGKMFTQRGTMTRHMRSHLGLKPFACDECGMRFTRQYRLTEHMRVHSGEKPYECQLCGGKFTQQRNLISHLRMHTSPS
UniProt P50213, sequence (P50213 whole entry, looked up): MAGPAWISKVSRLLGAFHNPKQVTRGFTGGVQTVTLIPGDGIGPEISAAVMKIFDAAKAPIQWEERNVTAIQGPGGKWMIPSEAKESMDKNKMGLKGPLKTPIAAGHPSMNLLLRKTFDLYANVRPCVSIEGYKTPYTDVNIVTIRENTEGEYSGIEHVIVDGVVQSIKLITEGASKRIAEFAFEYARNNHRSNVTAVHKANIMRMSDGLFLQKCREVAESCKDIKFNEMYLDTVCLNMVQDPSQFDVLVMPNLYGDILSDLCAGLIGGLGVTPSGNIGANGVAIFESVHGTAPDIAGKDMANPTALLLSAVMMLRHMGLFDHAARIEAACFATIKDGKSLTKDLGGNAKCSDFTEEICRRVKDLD
UniProt Q9UK97, sequence (Q9UK97 whole entry, looked up): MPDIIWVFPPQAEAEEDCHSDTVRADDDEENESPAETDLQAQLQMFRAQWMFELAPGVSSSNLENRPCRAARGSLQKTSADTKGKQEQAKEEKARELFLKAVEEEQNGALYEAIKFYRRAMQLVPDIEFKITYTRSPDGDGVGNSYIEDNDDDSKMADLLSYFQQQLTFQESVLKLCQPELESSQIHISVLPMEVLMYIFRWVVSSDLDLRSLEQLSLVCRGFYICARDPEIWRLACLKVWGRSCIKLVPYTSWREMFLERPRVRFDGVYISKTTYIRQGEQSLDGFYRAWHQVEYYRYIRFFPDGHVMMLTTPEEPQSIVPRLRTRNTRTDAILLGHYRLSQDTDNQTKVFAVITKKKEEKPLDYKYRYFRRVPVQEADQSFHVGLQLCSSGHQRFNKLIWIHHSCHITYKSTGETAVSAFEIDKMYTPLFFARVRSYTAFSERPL
UniProt Q9Y613, sequence (Q9Y613 whole entry, looked up): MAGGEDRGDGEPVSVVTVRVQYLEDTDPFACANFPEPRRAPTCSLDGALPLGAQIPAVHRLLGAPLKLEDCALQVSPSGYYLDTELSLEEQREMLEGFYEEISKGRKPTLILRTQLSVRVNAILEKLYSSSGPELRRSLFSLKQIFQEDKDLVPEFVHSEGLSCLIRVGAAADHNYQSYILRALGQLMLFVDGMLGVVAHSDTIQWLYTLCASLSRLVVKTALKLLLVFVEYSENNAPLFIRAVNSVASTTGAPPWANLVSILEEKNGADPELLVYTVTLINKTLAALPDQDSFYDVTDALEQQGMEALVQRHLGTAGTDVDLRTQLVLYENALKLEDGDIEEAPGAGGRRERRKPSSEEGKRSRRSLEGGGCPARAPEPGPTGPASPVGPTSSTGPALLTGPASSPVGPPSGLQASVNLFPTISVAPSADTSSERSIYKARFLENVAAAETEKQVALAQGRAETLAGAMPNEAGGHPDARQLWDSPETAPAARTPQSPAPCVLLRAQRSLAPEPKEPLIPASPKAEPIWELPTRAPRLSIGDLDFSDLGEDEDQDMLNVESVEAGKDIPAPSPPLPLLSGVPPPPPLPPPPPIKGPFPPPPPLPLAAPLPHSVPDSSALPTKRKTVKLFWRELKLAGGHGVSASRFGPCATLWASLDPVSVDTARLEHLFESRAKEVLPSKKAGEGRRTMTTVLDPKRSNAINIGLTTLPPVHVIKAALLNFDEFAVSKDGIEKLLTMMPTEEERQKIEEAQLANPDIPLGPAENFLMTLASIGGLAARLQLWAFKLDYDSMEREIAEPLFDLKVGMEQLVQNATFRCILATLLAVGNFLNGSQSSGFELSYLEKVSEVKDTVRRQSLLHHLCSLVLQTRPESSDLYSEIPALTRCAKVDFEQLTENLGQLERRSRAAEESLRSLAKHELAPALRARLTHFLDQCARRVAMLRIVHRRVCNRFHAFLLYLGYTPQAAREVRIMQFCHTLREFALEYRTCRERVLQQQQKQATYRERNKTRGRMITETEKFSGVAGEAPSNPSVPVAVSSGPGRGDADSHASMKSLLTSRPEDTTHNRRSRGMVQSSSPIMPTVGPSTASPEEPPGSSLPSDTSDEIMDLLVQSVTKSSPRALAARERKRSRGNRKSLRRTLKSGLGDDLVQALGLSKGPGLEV
UniProt P22570, sequence (P22570 whole entry, looked up): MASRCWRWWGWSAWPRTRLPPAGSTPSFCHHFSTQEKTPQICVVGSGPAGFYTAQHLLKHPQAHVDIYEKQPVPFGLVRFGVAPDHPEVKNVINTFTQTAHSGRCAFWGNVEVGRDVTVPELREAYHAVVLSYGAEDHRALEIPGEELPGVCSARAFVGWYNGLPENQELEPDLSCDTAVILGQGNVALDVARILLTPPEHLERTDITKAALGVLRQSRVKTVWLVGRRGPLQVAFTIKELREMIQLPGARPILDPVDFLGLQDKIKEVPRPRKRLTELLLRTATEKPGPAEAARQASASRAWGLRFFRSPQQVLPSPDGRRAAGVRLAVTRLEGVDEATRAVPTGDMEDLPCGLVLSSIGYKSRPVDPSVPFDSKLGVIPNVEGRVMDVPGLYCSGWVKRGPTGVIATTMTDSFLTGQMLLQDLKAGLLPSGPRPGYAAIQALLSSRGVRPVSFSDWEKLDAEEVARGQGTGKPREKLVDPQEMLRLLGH
UniProt P31943, sequence (P31943 whole entry, looked up): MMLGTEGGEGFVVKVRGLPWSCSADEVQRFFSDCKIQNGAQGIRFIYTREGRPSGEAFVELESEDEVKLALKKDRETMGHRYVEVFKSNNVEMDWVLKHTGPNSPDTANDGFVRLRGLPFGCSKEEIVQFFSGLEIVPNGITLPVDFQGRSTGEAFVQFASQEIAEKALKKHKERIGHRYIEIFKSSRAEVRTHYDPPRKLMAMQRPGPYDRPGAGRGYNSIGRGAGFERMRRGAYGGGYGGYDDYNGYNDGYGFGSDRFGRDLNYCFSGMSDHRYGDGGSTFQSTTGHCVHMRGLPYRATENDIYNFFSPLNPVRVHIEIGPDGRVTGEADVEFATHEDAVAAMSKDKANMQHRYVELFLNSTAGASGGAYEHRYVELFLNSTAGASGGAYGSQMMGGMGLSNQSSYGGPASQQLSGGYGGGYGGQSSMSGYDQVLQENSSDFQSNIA
UniProt Q92947, sequence (Q92947 whole entry, looked up): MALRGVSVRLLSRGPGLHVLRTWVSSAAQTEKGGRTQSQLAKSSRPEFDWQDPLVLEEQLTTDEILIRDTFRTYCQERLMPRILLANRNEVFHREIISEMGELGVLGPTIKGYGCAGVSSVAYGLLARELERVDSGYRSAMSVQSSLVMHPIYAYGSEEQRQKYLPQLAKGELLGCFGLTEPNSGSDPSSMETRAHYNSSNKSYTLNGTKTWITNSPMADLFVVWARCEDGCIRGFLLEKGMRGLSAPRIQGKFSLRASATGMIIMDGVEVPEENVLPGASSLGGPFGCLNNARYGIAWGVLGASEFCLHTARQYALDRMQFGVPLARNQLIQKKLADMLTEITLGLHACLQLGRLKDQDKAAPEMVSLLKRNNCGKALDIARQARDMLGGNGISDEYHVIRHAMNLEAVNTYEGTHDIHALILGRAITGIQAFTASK
UniProt Q9Y324, sequence (Q9Y324 whole entry, looked up): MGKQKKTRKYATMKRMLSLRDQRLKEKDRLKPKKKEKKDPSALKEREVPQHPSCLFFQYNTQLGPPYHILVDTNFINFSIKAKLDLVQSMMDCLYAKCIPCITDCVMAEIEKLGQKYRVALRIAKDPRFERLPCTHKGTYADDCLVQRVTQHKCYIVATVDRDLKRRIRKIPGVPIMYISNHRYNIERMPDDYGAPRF

Row | Target | log2 fold change (saracatinib) | log2 fold change (sotrastaurin) | log2 fold change (alvocidib) | log2 fold change (Tubastatin A) | log2 fold change [1] | log2 fold change (defactinib) | log2 fold change (rucaparib) | log2 fold change [2] | log2 fold change (encorafenib) | log2 fold change [3]
1 | HIC2 (UniProt Q96JB3) | -0.152 | -0.236 | 0.033 | -0.034 | -0.011 | -0.008 | 0.142 | -0.019 | 0.045 | 0.089
2 | GYG1 (UniProt P46976) | -0.03 | -0.425 | -0.046 | 0.033 | 0.091 | -0.042 | 0.062 | 0.038 | 0.083 | 0.013
3 | FDXR isoform 7 (UniProt P22570) | -0.027 | 0.116 | -0.058 | -0.01 | -0.012 | -0.115 | -0.035 | 0.034 | -0.034 | -0.023
4 | GTF3C5 isoform 3 (UniProt Q9Y5Q8) | 0.024 | -0.148 | 0.036 | 0.068 | -0.02 | -0.069 | -0.173 | 0.056 | 0.085 | -0.021
5 | GNPAT (UniProt O15228) | 0.01 | 0.077 | -0.073 | -0.047 | 0.045 | -0.035 | -0.06 | -0.041 | 0.001 | -0.027
6 | GLS (UniProt O94925) | 0.039 | -0.023 | -0.147 | 0.021 | -0.031 | -0.167 | 0.002 | -0.092 | 0.017 | -0.093
7 | FKBP3 (UniProt Q00688) | -0.006 | 0 | -0.004 | 0.017 | 0 | -0.024 | -0.052 | 0.01 | 0.012 | 0.033
8 | IFI30 (UniProt P13284) | 0.224 | 0.063 | -0.003 | -0.028 | -0.02 | -0.048 | 0.006 | 0.144 | 0.009 | 0.042
9 | GTF2A1 (UniProt P52655) | 0.048 | 0.087 | -0.039 | 0.003 | -0.007 | -0.038 | -0.021 | -0.003 | -0.056 | 0.032
10 | HOOK3 (UniProt Q86VS8) | -0.016 | -0.166 | 0.003 | -0.019 | 0.013 | -0.005 | -0.063 | -0.008 | 0.022 | -0.007
11 | GCDH (UniProt Q92947) | 0.035 | 0.07 | 0 | 0.004 | -0.054 | -0.012 | 0.045 | 0.009 | -0.047 | 0.008
12 | GLUL (UniProt P15104) | 0.012 | -0.058 | 0.026 | 0.048 | 0.142 | 0.036 | -0.039 | -0.153 | -0.02 | 0.038
13 | HNRNPH1 (UniProt P31943) | -0.018 | -0.157 | -0.163 | 0.076 | -0.065 | -0.278 | 0.08 | 0.058 | 0.114 | -0.047
14 | FUCA2 (UniProt Q9BTY2) | -0.013 | -0.021 | -0.003 | -0.026 | 0.028 | -0.045 | -0.139 | 0.003 | 0.012 | 0.038
15 | GSK3A (UniProt P49840) | -0.007 | 0.337 (active) | 0.257 | -0.007 | -0.009 | 0.18 | 0.22 | -0.041 | 0.005 | -0.051
16 | GTPBP6 (UniProt O43824) | 0.049 | -0.011 | 0.015 | -0.03 | -0.149 | -0.013 | 0.053 | 0.007 | -0.086 | 0.057
17 | FDFT1 (UniProt P37268) | 0.071 | 0.604 (active) | -0.033 | 0.012 | -0.002 | -0.02 | 0.004 | -0.072 | -0.032 | -0.028
18 | IFITM3 (UniProt Q01628) | -0.022 | 0.035 | -0.011 | 0.241 | 0.044 | -0.165 | 0.093 | 0.03 | 0.1 | 0.008
19 | HP1BP3 (UniProt Q5SSJ5) | -0.045 | -0.071 | 0.039 | 0.06 | -0.045 | 0.227 | -0.041 | -0.001 | 0.075 | -0.098
20 | HNRNPUL1 (UniProt M0R247) | -0.327 | 0.128 | 0.326 | -0.054 | -0.145 | – | 0.09 | -0.431 | -0.086 | –
21 | GOPC (UniProt Q9HD26) | -0.147 | 0.01 | 0.065 | 0.177 | 0.216 | 0.033 | – | 0.164 | – | -0.229
22 | IDH3A isoform 2 (UniProt P50213) | – | – | -0.206 | 0.138 | -0.117 | – | – | – | – | –
23 | GPS2 (UniProt Q13227) | – | -0.007 | – | 0.033 | 0.008 | -0.079 | 0.02 | – | 0.041 | -0.025
24 | GREB1 (UniProt Q4ZG55) | – | -0.175 | 0.123 | 0.264 | -0.113 | -0.008 | – | – | – | -0.112
25 | GSTT1 (UniProt P30711) | -0.011 | – | -0.023 | 0.015 | -0.029 | -0.027 | 0.028 | 0 | 0.023 | -0.062
26 | ICMT (UniProt O60725) | -0.105 | 0.025 | – | -0.065 | 0.061 | -0.034 | 0.037 | 0.235 | -0.144 | 0.062
27 | FHOD1 (UniProt Q9Y613) | -0.143 | -0.112 | 0.292 | – | -0.027 | -0.042 | 0.442 | 0.101 | 0.187 | 0.049
28 | FBXO9 (UniProt Q9UK97) | -0.024 | – | -0.018 | -0.003 | 0.141 | 0.052 | 0.055 | -0.014 | 0.152 | -0.037
29 | FCF1 (UniProt Q9Y324) | -0.111 | -0.116 | – | 0.07 | – | 0.26 | 0.187 | 0.2 | 0.121 | -0.044
